IL1B secr inh – inhibitors of inflammasome signaling (IL-1 beta secretion) | THP-1 LPS/ATP IL-1B secretion, AlphaLISA, 16 h; active compounds read low | activity change, % at 57.5 µM | 4.7% of 360,000 active | AID 743279; in the data active = activity change below about -50%; inconclusive = mostly about -30% to -49%
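Secreted IL-1B measured by AlphaLISA bead assay after 16 h compound exposure of THP-1 cells; compounds (final up to 57.5 uM) added 1 h before LPS (250 ng/mL) and ATP (1.25 mM) stimulation; lower signal means less secretion.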
TDP1 cell noCPT – qHTS for Inhibitors of human tyrosyl-DNA phosphodiesterase 1 (TDP1): qHTS in cells in absence of CPT | Potency, µM (titrated, usually from 46.2 µM), hits mostly inhibitors | AID 686978, 2013 | 15% of 420,000 active | DT40 Tdp1-/- hTDP1 cells, no CPT, ATP luminescence, 48 h; also: nearly all actives have a fitted effect of over 55% in size
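Camptothecin absent (DMSO only). Human TDP1-complemented DT40 knockout cells, 400 cells/well, 37 °C for minimum 48 hr; ATP measured via CellTiter-Glo, 30 min dark incubation, luminescence.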
HT1080 IDH1KD tx – toxicity to HT-1080 IDH1 knockdown cells (counter line); Potency, µM (highest dose often 46.1 µM), hits mostly cytotoxic; AID 686971; 2% of 360,000 active; HT-1080 IDH1 knockdown viability, ATP luminescence, 48 h
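CellTiter-Glo luminescence after 48 h compound exposure at 37 degrees C of IDH1-knockdown HT-1080 cells in 5% FBS RPMI. %Activity scaled between DMSO wells and cell-free media wells, with curves fitted and assigned curve classes.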
12-LOX inh – ALOX12 (human) lipoxygenase inhibition. purified 12hLO, xylenol orange hydroperoxide absorbance. 1.1% of 580,000 active. AID 1671190. Potency, µM (top dose mostly 108 µM), usual class: inhibitors
Target sequence (P18054 whole entry, looked up): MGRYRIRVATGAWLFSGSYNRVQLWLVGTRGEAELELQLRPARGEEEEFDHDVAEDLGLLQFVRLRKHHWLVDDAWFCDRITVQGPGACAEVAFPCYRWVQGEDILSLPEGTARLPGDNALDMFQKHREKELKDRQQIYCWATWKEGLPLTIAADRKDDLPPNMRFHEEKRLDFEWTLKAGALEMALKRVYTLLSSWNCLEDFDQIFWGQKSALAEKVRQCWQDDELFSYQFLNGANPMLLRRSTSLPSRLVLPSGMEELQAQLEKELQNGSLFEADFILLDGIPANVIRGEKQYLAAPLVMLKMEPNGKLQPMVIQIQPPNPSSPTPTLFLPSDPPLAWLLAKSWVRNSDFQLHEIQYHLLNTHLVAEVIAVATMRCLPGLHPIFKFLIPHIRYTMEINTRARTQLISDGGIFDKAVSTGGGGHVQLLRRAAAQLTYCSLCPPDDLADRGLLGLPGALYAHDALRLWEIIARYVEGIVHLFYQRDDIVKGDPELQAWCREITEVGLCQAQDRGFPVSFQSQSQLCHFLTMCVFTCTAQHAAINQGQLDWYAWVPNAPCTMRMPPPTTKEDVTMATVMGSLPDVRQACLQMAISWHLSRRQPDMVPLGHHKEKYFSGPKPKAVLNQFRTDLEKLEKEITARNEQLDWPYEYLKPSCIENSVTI
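Purified human 12hLO at 150 nM in 25 mM Hepes, 0.01% Triton X-100, pH 7.0, preincubated 15 min at room temperature with compound. Reaction started with 40 uM arachidonic acid, 30 min at room temperature. Hydroperoxide measured by Fe-xylenol orange, 573/405 nm absorbance ratio.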
HT1080-NT tox – kills 2HG-producing HT-1080-NT fibrosarcoma cells | HT-1080-NT fibrosarcoma viability, CellTiter-Glo ATP luminescence, 48 h | Potency, µM (titrated, usually from 46.1 µM), most hits filed as cytotoxic | 1.6% of 360,000 active;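 also: NT is the 2HG producing partner of a matched IDH1 knockdown line; nearly all actives have a fitted effect of over 55% in size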
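HT-1080-NT; 750 cells/well; 5% FBS RPMI; 48 h compound, 37 degrees C; CellTiter-Glo luminescence; curve fitting and curve-class assignment.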
DT40 TDP1 CPT – growth inhibition of DT40 Tdp1-/-;hTDP1 cells with camptothecin (screen for TDP1 inhibitors); chicken DT40 Tdp1-/-;hTDP1 cells + 20 nM CPT, ATP luminescence, 48 h; Potency, µM (doses to about 46.2 µM), usual class: inhibitors; 12% of 420,000 active; also: nearly all actives have a fitted effect of over 55% in size
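Chicken DT40 Tdp1-/- cells complemented with human TDP1, 400 cells/well, exposed to compounds plus 20 nM camptothecin for at least 48 h at 37 C; viability read as ATP content by CellTiter-Glo luminescence.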
Numbers stand for hits; – = inactive; ? = inconclusive; · = no result shown; ! = repeats disagree; [ ] = another dose, or the depositor's remark. The full list was thinned out, with hits kept by preference. Unless noted, calls follow the shape of the dose curve; as a rule, active = well fitted curve in the direction sought with a large enough effect; inconclusive = small, poorly fitted or top-dose-only effect, or another doubt; inactive = no such curve, though single readings can be large; an effect the other way counts as inactive or inconclusive.

SMILES	IL1B secr inh	TDP1 cell noCPT	HT1080 IDH1KD tx	12-LOX inh	HT1080-NT tox	DT40 TDP1 CPT
O=C(c1ccc(C(F)(F)F)cc1)N1CC(Oc2ccc(F)c(F)c2)C1	·	·	·	–[6.33 µM]	·	·
COC(=O)C(C)(Cc1ccccc1)CC(C)(CC1(C)CC(C)(C(=O)OC)OC1=O)C(=O)OC (stereo unspecified)	·	·	·	–	·	·
CCCc1cc(=O)n2nc(N3CCC(C(=O)N4CCN(c5ccc(OC)cc5)CC4)CC3)sc2n1	–	5.8µM	13µM	?	?	2.6µM
C=CCc1ccc(OCCOc2cccc(OC)c2)c(OC)c1	·	·	·	–	·	·
O=C(OCc1ccccc1)c1cc(S(=O)(=O)N2CCCCC2)ccc1N1CCOCC1	–	?	–	–	–	?
COc1ccc(CN(C)C2CCc3ccccc32)cc1 (stereo unspecified)	·	·	·	–	·	·
COc1cccc(C2CC(c3ccc(Br)cc3)=NN2C(=O)c2ccncc2)c1OC (stereo unspecified)	-50.3	?	18.4µM	–	18.4µM	?
CC(C)CCCC(C)NC(=O)c1cc(S(=O)(=O)N2CCCCC2)ccc1N1CCOCC1 (stereo unspecified)	–	13µM	–	–	–[9.24 µM]	23µM
Cc1cc(F)ccc1NC(=O)Cn1c(C)csc1=O	–	–	–	?	–	–
O=C(CCN1C(=O)C2C3C=CC(C3)C2C1=O)N1CCN(c2ccc([N+](=O)[O-])cc2)CC1 (stereo unspecified)	–	?	–	–	–	?
O=C1CC(c2ccccc2)Cc2[nH]c(=O)c(C(=O)O)cc21 (stereo unspecified)	·	–	·	·	·	–
N[C@@H]1CC[C@H](C(=O)Nc2ccc(CC(=O)N3CCCC3)cc2)C1	·	·	·	–	·	·
COc1ccc(-c2c(C)[nH]n3c(=O)c(Cc4ccccc4)c(C)nc23)cc1	–	21µM	?	–	–	13µM
CC(C)CC1C(=O)N(Cc2cn(CC3CCCCC3)nn2)CCS(=O)(=O)N1Cc1ccc(-c2cccc(CO)c2)cc1 (stereo unspecified)	–	23.1µM	?	?	?	20.6µM
N#Cc1ccccc1COC(=O)c1ccccc1SCC1CCCO1 (stereo unspecified)	·	·	·	–	·	·
CCN(C[C@H]1N[C@@](CC)(C(=O)OC)[C@H]2C(=O)N(Cc3ccccc3)C(=O)[C@@H]12)C(=O)c1ccc(C)cc1	–	15µM	–	–	–	?
CCC(=O)Nc1ccc(/C=C(\C(C)=O)C(=O)c2ccccc2)cc1	-98	23µM	16µM	?	18µM	?
CCCCC1=NN2CCS(=O)(=O)N=C2S1	–	–	–	–	–	–
COc1ccc(CN2C(=O)C(CC(C)C)Nc3ncnc(N4CCN(c5ccccn5)CC4)c32)cc1 (stereo unspecified)	-58	?	?	–	–	?
O=C(Nc1ccccc1)Nc1cccc(C(F)(F)F)c1	–	?	–	–	–	?
CCOc1ccc(-n2c(SCc3ccc(C(=O)OC)o3)nc3c([nH]c4ccccc43)c2=O)cc1	·	?	·	–	·	23.1µM
COc1ccc2nc(NC(=O)C3CCCN(S(=O)(=O)c4c(C)noc4C)C3)sc2c1 (stereo unspecified)	–	?	–	–	–	?
Clc1ccc(CNCCC2=CCCCC2)cc1	-75.7	–	–	–	–	–
CC(=O)c1cccc(S(=O)(=O)NCC(c2ccco2)N2CCCCC2)c1 (stereo unspecified)	–	16µM	–	?	–	?
O=C(Nc1ccc(-c2nc3ccc(NC(=O)c4cccs4)cc3[nH]2)cc1)c1cccs1	–	1.6µM	·	?	·	1.6µM
SMILES	IL1B secr inh	TDP1 cell noCPT	HT1080 IDH1KD tx	12-LOX inh	HT1080-NT tox	DT40 TDP1 CPT
CN(C)S(=O)(=O)c1ccc(S(=O)(=O)N2CCCC(C(=O)NC3CC3)C2)cc1 (stereo unspecified)	–	?	–	–	–	–
Cc1cc(C)c(NS(=O)(=O)c2ccc(-c3cnc(C4CC4)o3)cc2)c(C)c1	·	0.018µM	·	–	·	0.58µM
Cc1cscc1NC(=O)/C=C/C(=O)O	·	–	–	?	–	–
CCOC(=O)c1c(S(=O)(=O)N2CCCCC2C)c(C)n(C)c1C (stereo unspecified)	–	10.3µM	–	–	–	?
COCC(=O)Nc1nc(-c2ccc([N+](=O)[O-])cc2)cs1	–	?	–	–	–	–
CC1=C(c2ccc(F)cc2)S(=O)(=O)NC1=NCc1ccccc1Cl	·	–	·	?	·	–
Fc1ccc(CN2CCc3nc(N4CCN(c5ccccc5F)CC4)ncc3C2)c(F)c1	·	–	·	–	·	–
O=C1C(Nc2ccccc2)=C(NS(=O)(=O)c2ccccc2)C(=O)c2ccccc21	–	?	–	–	–	–
Cc1ccc(CCNC(=O)c2c3c(nc4ccccc24)C(=O)N(C2CCCCC2)C3)cc1	·	10µM	·	–	·	21µM
CC(C)c1ccc(NC(=O)c2cc(S(=O)(=O)NC3CCCCC3)ccc2F)cc1	·	18µM	·	–	·	16µM
CCOc1cc(C(=O)N(C)Cc2cc3cc(OC)ccc3[nH]c2=O)cc(OCC)c1OCC	–	–	–	2µM!	–	–
O=C(Cc1cccc(F)c1)N1CCCCCC1c1nnc(-c2ccccc2)o1 (stereo unspecified)	·	·	·	–	·	·
Cc1c(C(=O)NCc2cccnc2)oc2ccc(S(=O)(=O)N3CC(C)CC(C)C3)cc12 (stereo unspecified)	–	–	–	–	–	?
Cc1nn(C(C)C(=O)N2CCCCC2)c(=O)c2c1sc1ccccc12 (stereo unspecified)	–	21µM	–	–	–	?
CS(=O)(=O)c1ccc(OCC2(CNS(=O)(=O)c3ccc(Cl)cc3)C[C@@H](O)[C@@H](O)C2)cc1 (stereo partly specified)	·	·	·	79µM	·	·
COc1cc2c(cc1OC)C(c1ccccc1)N(C(=O)c1cccc(S(C)(=O)=O)c1)CC2 (stereo unspecified)	–	?	–	?	–	–
c1ccc2ncccc2c1	–	–	–	·	–	–
COc1cccc(-n2cc(CNCc3c(C(=O)N(C)C)nc4ccc(Cl)cn34)cn2)c1	–	14.6µM	–	–	–	?
CC(C)(CO)NC(=O)c1cc(-c2cccc3ccccc23)nc2ccccc12	·	·	·	–	·	·
COc1cc(NC(=O)c2nnn(Cc3ccc(F)cc3)c2N)cc(OC)c1	·	–	·	–	·	?
CCNc1nc(NCC)n2c(SCC(=O)Nc3ccc(NC(C)=O)cc3)nnc2n1	–	–	–	–	–	–
COc1cccc(-c2noc(Nc3cc(OC)c(OC)c(OC)c3)n2)c1	·	·	·	–	·	·
FC(F)(F)c1ccc(CN2C[C@@H]3C(c4ccc(C(F)(F)F)cc4)C4(c5cccnc5)CC3(C4)[C@H]2c2ccccc2)cc1 (stereo partly specified)	–	15µM	–	–	–	15µM
COc1ccccc1CN1C[C@@H]2C[C@@H](c3ccccc3C)N3CCC[C@@]23C1=O	–	29.1µM	–	–	–	?
Cc1nc2cnc3ccc(C#Cc4cccnc4)cc3c2n1-c1ccc(C(C)(C)C#N)cc1	·	·	·	–	·	·
CC(C)(C)OC(=O)N1CCCC(C(=O)Nc2ccc(C(=O)NC3CC3)cc2)C1 (stereo unspecified)	–	–	–	–	–	–

Source: PubChem BioAssay
